# Key:
# [1] = test system: Human papillomavirus type 1a protein E7 (residues 44-93); experiment: HPV1a E7 fragment binders on microarrays, primary screen, biochemical, small-molecule microarray, residues 44-93, 635 nm fluorescence (AID 1108); settings: small-molecule microarray binding, fluorescence 635 nm; higher = more signal;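 note: E7 fragment applied at 1 µg/mL in TBST for 1 h at 4 C; score combines spot fluorescence with its signal to noise ratio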
# [2] = modulators of HCV replicon luciferase signal, primary screen, HCV replication inhibitor project, Huh7 cells, luciferase reporter (AID 1109); settings: 48 h, higher = more signal;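 note: huh7 hepatoma cells harbouring a luciferase neomycin HCV replicon reporter; luciferase luminescence as measure of HCV replicon replication; test concentration not given here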
# [3] = target: Left-right determination factor 2 (Homo sapiens) (UniProt O00292); experiment: LEFTY2 binders on small-molecule microarrays, primary screen, biochemical, small-molecule microarray, 635 nm fluorescence scan (AID 1110); settings: LEFTY2 binding, higher = more signal
# Left-right determination factor 2 (Homo sapiens), sequence (O00292 whole entry, looked up): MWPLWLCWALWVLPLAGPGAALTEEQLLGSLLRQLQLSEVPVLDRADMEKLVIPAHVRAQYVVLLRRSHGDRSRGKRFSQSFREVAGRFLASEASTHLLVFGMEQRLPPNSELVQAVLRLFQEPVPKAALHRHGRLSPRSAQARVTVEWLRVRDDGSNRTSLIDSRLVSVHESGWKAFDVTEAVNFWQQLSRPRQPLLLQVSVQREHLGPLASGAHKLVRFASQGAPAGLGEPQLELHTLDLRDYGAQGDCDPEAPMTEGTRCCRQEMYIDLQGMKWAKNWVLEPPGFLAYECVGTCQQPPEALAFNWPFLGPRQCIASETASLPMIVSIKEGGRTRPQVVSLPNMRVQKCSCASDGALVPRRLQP
# [4] = target: Calmodulin-1 (Homo sapiens) (UniProt P0DP23); experiment: CALM1 binders on microarrays, EGTA buffer, profiling panel, biochemical, small-molecule microarray, Cy5-labelled CALM1 (AID 1111); settings: Cy5-CALM1 binding fluorescence, higher = more signal;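 note: labelled calmodulin applied in Tris saline Tween buffer holding calcium plus EGTA and DTT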
# [5] = target: Calmodulin-1 (Homo sapiens) (UniProt P0DP23); experiment: calcium-bound CALM1 binders on microarrays, profiling panel, artefact control for SMM control-protein annotation, biochemical, small-molecule microarray, Cy5-labelled CALM1, plus calcium (AID 1112); settings: Cy5-CALM1 binding fluorescence, higher = more signal;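 note: score merges spot fluorescence with signal to noise from triplicate slides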
# [6] = small-molecule microarray binders of probe aWnt5a, primary screen, biochemical, biotinylated probe, 635/667 nm fluorescence (AID 1113); settings: higher = more signal;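 note: score merges 667 nm fluorescence intensity with signal-to-noise per printed feature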
# [7] = small-molecule microarray binders of probe aShh, primary screen, biochemical, biotinylated probe, 635/667 nm fluorescence (AID 1114); settings: higher = more signal;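 note: probe is biotin-labelled aShh protein from a stem cell growth factor screen; measures binding of labelled protein to compounds printed on the slide; score merges feature fluorescence at 667 nm with signal-to-noise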
# [8] = small-molecule microarray binders of probe aNog, primary screen, biochemical, biotinylated probe, 635/667 nm fluorescence (AID 1115); settings: higher = more signal;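 note: probe is biotinylated aNog protein used at 0.15 µg/mL for 1 h at 4 C; z-score combines 667 nm fluorescence of each spot with its signal to noise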
# [9] = target: Torsin-1A-interacting protein 1 (Homo sapiens) (UniProt Q5JTV8); experiment: LAP1 binders from COS7 cell lysate, primary screen, small-molecule microarray, 635/667 nm fluorescence (AID 1116); settings: COS7-hLAP1 lysate binding, 635 nm fluorescence, higher = more signal
# Torsin-1A-interacting protein 1 (Homo sapiens), sequence (Q5JTV8 whole entry, looked up): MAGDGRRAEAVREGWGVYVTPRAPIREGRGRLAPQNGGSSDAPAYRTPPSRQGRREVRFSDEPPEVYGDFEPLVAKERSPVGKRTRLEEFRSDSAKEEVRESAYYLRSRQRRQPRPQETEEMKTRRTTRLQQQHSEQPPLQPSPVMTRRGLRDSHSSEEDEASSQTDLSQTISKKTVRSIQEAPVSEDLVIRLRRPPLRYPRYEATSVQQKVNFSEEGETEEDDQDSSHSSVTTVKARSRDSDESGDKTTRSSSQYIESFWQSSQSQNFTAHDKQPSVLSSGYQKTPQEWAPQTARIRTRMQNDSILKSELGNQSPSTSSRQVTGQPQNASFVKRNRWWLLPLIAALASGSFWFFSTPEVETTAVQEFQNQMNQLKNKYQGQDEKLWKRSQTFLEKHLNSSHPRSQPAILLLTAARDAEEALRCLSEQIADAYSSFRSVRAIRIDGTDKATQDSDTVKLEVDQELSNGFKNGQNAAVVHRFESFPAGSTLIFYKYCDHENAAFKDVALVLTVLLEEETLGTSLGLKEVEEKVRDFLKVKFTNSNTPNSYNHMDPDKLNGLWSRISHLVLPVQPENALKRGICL
# [10] = target: Alpha-bungarotoxin (Bungarus multicinctus) (UniProt P60615); experiment: alpha-bungarotoxin binders on microarray, profiling panel, artefact control for SMM control protein annotation, biochemical, small-molecule microarray, Alexa647 label, 635/667 nm fluorescence (AID 1117); settings: alpha-BTX-A647 binding fluorescence, higher = more signal
# Alpha-bungarotoxin (Bungarus multicinctus), sequence (P60615 whole entry, looked up): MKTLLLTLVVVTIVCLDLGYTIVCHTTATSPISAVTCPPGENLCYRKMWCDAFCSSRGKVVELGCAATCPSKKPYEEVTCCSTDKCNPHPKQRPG
SMILES,composite z-score [1],z-score [2],composite z-score [3],composite z-score [4],composite z-score [5],composite z-score [6],composite z-score [7],composite z-score [8],composite z-score [9],composite z-score [10]
CC(C)N1C(=O)C[C@@](C(=O)O)(c2ccc([N+](=O)[O-])cc2)[C@H]1c1ccc(CO)cc1,0.48,0.253,-1.14,0.233,0.432,-0.118,-0.153,-0.409,0.335,-0.315
CC(C)NC(=O)[C@@]1(C)c2ccccc2C(=O)N(Cc2ccc(OC(F)(F)F)cc2)[C@H]1c1ccc(CO)cc1,0.0959,-0.706,-1.49,-0.43,0.495,-0.124,-0.0833,-0.472,-0.284,-0.94
COCC(=C=CC[C@H](O)c1ccccc1OCCO)C[C@H](O)c1ccccn1,-0.0881,-0.267,0.155,-0.0135,-0.411,-0.18,-0.214,-0.173,-0.191,-0.0928
CCCC=C(CCC)[C@@H](NP(=O)(c1ccccc1)c1ccccc1)c1ccc(-c2ccccc2)cc1,1.23,-2.72,0.53,0.877,0.796,0.328,0.972,1.35,0.946,1.3
O=C1OCCC/C=C\[C@H]2OC34C=CCN(c5ccc6ccccc6c5)C(=O)[C@H]3N(CCO)C(=O)[C@@H]4C12 (stereo not given in full),-0.983,-0.0164,-1.2,0.0755,0.903,-0.154,-0.0533,-0.0631,-0.399,-1.95
C=CC[C@]1(C(=O)N2CCCCC2)N=C(c2ccc(OCCCO)cc2)O[C@H]1c1ccccc1CN=[N+]=[N-],1.42,-2.64,0.264,1.7,0.204,0.0246,-0.138,-0.769,0.447,0.875
COc1ccc(C#Cc2ccc3c(c2)[C@]2(C(=O)N3)[C@H](C(=O)O)[C@H]3C(=O)O[C@H](c4ccccc4)[C@H](c4ccccc4)N3[C@@H]2c2ccc(O)cc2)cc1,0.78,-1.43,-0.67,0.695,1.2,-0.124,0.214,-0.0446,0.286,-0.204
CC(C)[Si]1(C(C)C)OCc2cc(C3CC3)nc(-c3ccc(Oc4ccccc4)cc3)c21,-1.16,-2.24,-0.168,-0.289,0.631,-0.18,-0.117,-0.0208,-0.414,-0.336
NCCCCCNC(=O)[C@H]1C[C@H]2C(=O)N3CCC[C@H]3C(=O)N2[C@H]1c1cccc(OCCO)c1,1.32,0.5,-0.397,1.35,0.684,0.0375,0.14,-0.403,1.17,1.24
O=C1NC(=O)C2C1C=CC(C(O)c1ccco1)N2Nc1ccc(Cl)cc1Cl (stereo not given),0.478,-0.664,-0.39,0.317,0.381,-0.152,0.111,-0.3,0.478,0.396
C=CCC(OC(C)=O)[C@@H]1[C@@H](N(Cc2ccc(-c3cccc(C(F)(F)F)c3)o2)C(=O)c2ccc(-c3ccccc3)cc2)c2cc(OCCCO)ccc2N1C(=O)Cc1ccc2ccccc2c1 (stereo not given in full),-0.267,-1.09,-0.458,-0.248,0.277,-0.0981,0.0204,-0.144,-0.115,-0.153
CC(=O)N1CC2(CC2)CC1c1ccccc1 (stereo not given),0.753,0.677,0.171,0.107,0.0916,1.19,-0.227,2.15,0.791,-0.217
COC(=O)[C@@]1(Cc2ccc(OC)cc2)[C@H]2c3cc(C(=O)N4CCCC4)n(CCc4c[nH]c5ccc(O)cc45)c3C[C@H]2CN1C(=O)c1ccccc1,1.39,-1.51,0.148,0.797,0.202,0.14,0.315,0.863,1.4,0.485
COC(=O)[C@]1(CCS(=O)(=O)c2ccccc2)N=C(c2ccc(OCCCO)cc2)O[C@@H]1c1ccccc1N=[N+]=[N-],-0.0608,-2.55,0.744,1.73,0.785,0.0655,0.232,0.897,0.815,2.06
Cc1ccc(S[C@]2(C(=O)NC(C)C)CC(=O)N(Cc3cc(C(F)(F)F)cc(C(F)(F)F)c3)[C@@H]2c2ccc(CO)cc2)cc1,-0.411,-0.343,-1.76,-0.491,0.0262,0.0857,-0.393,-0.143,0.0702,0.26
CCCC1(C(=O)OC)C=C2C(=C(C)C(=O)C2C)CN1 (stereo not given),-0.75,-0.442,-0.569,-0.119,0.881,-0.0512,0.0141,0.929,0.635,-0.14
COc1ccc([Si](C)(C)[C@@H]2[C@@H](CC(=O)N(CCO)Cc3ccccc3)O[C@]3(C(=O)N(Cc4cccc(N5CCCCC5=O)c4)c4ccccc43)[C@H]2C)cc1,0.846,-3.89,0.478,0.822,0.645,0.0825,0.128,1.73,0.761,0.672
CC(C)[Si](C#CCCCC#N)(O[C@H](c1ccccc1)c1cn(Cc2ccccc2)nn1)C(C)C,0.157,-0.147,-0.0465,-0.321,-0.458,-0.252,0.0469,0.111,0.439,-0.199

SMILES,composite z-score [1],z-score [2],composite z-score [3],composite z-score [4],composite z-score [5],composite z-score [6],composite z-score [7],composite z-score [8],composite z-score [9],composite z-score [10]
[N-]=[N+]=Nc1ccccc1[C@@H]1OC(c2ccc(OCCCO)cc2)=N[C@]1(Cc1ccccc1)C(=O)N1CCCCC1,1.46,-2.57,0.0418,1.43,0.748,0.0484,0.337,1.37,1.57,1.25
COc1cc2c(cc1O)C=[N+](Cc1sc3ccccc3c1Cl)CC2,-0.429,-1.57,0.324,-0.0659,0.0401,-0.0403,-0.0626,0.162,0.25,0.252
[N-]=[N+]=Nc1ccccc1[C@@H]1OC(c2ccc(OCCCO)cc2)=N[C@]1(Cc1ccccc1)C(=O)O,1.4,0.848,-0.529,1.57,0.886,0.0391,0.0659,0.135,1.35,1.7
CN(C)C(=O)[C@]1(Cc2ccccc2CN=[N+]=[N-])N=C(c2ccc(OCCCO)cc2)O[C@@H]1c1ccccc1,1.47,-3.37,-0.0728,1.56,0.596,0.0337,0.792,1.05,1.39,1.92
CCOc1cc(C(O)C2C=CC3C(=O)NC(=O)C3N2Nc2ccc(Cl)cc2Cl)ccc1O (stereo not given),-1.7,0.822,-1.18,-0.07,-0.0008,-0.154,0.0062,0.119,0.0975,-0.0945
O=C(O)[C@@H]1C[C@@H]2C(=O)N3CCC[C@H]3C(=O)N2[C@@H]1c1ccc(O)cc1,1.05,3.97,0.48,0.271,0.204,-0.0701,-0.0289,-0.226,0.343,0.964
CCOC(=O)[C@@H]1CCCCN1C(=O)C(=O)OC,0.5,-0.583,0.449,-0.499,-0.305,-0.0684,-0.0904,-0.158,-0.274,0.154
C=C(COC)/C(=C/C[C@H](OC(=O)c1ccncc1)c1ccc(CO)o1)c1cnc2ccccc2c1,1.38,-0.403,0.321,-0.0747,-0.91,-0.0758,0.337,-0.12,0.865,1.91
COCCOC(=O)N1C(=O)[C@@]2(c3cc(C#CC4(O)CCCCCC4)ccc31)[C@H](C(=O)Nc1nc3ccccc3s1)[C@H]1C(=O)O[C@H](c3ccccc3)[C@H](c3ccccc3)N1[C@@H]2c1ccc(O)cc1,1.37,-0.895,1,1.29,0.102,-0.18,-0.0849,-0.188,0.286,1.1
COc1cccc(C)c1NC(=O)O[C@H]1[C@H](OC(=O)Nc2ccc3c(c2)OCO3)[C@@H](OC(=O)Nc2ccc3c(c2)OCO3)[C@@H](OC)O[C@@H]1CO,1.42,0.658,0.794,0.108,-1.04,0.0973,0.149,-0.0899,1.5,0.869
C=C[C@@H](OC)[C@H](OC(=O)Nc1ccc(OC)cc1)c1ccc(O)c(F)c1,0.392,0.859,-0.227,-1.84,-1.47,-0.208,0.0796,-0.834,0.302,-0.839
C=CC[C@@]1(C(=O)NCCCOC)N=C(c2ccc(OCCCO)cc2)O[C@@H]1c1ccccc1,1.06,-0.449,-0.526,1.94,0.626,0.155,-0.102,0.365,2.89,-0.146
COc1ccc([Si](C)(C)[C@H]2[C@H](CC(=O)N(CCO)Cc3ccccc3)O[C@@]3(C(=O)N(C)c4c(Br)cc(C)cc43)[C@@H]2C)cc1,0.926,-4.28,1.12,-0.763,0.973,-0.176,-0.154,-0.291,0.491,0.572
CO[C@H]1O[C@H](CO)[C@@H](OC(=O)Nc2ccccc2)[C@H](OC(=O)c2cc3ccccc3[nH]2)[C@H]1OC(=O)c1cc2ccccc2[nH]1,0.0679,-2.05,0.165,0.204,0.47,0.0642,0.14,-0.367,0.621,0.326
CCOC(=O)C[C@H]1[C@H](OC(=O)Cc2ccc3c(c2)OCO3)[C@@H](NC(=O)c2ccc3ccccc3n2)c2cc(OCCCO)ccc2N1C(=O)c1ccccc1,0.348,-1.26,-0.0499,0.179,-0.564,-0.0269,-0.214,0.0589,0.49,0.611
CN(C)C(=O)[C@@]1(Cc2ccccc2CN=[N+]=[N-])N=C(c2ccc(OCCCO)cc2)O[C@H]1c1ccccc1N=[N+]=[N-],1.45,-2.99,-0.553,1.73,1.11,-0.191,-0.138,1.84,2.26,1.93
COc1ccc(C#Cc2ccc3c(c2)[C@]2(C(=O)N3)[C@H](c3ccc(O)cc3)N3[C@H](c4ccccc4)[C@H](c4ccccc4)OC(=O)[C@H]3[C@@H]2C(=O)Nc2nc3ccccc3s2)cc1,1.26,-1.13,0.739,1.11,0.495,-0.0685,-0.0813,0.352,1.22,1.25
COCC(=C=CC[C@H](O)c1ccc(OCCO)cc1)CCO,0.364,-0.794,0.774,-0.31,-0.618,-0.0239,-0.138,-0.0898,1.6,-0.829

# — PubChem BioAssay
